Assay results from PubChem BioAssay AID1159580 (chemical genetic matrix, 2015).
“And” between values parts separate entries of the source, which are not always exact repeats. Identical values can stand only once. Among all 5,500 compounds or so, about 2,000 (36%) were called active. Another 18% or so got no clear call; they are omitted. No stated cut-off is given here; in the data, active means normalized growth mostly below about 0.91 (no sharp cut-off); inconclusive means no clear call, values can overlap the other calls; inactive means mostly above about 0.92. The list shows a part of the results.

Test: chemical genetic growth profiling, strain panel (AID 1159580);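 further: tested at 20 µM; growth read once vehicle control cultures reached saturation at 30 °C; 1 = growth at the plate median or of vehicle wells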
Details: S. cerevisiae deletion strains, growth OD

Measured: normalized growth

COc1cc(O)c2c(=O)cc(C)oc2c1CC=C(C)C
0.78 (active) and 0.962 (inactive): locus YJL095W, strain BCK1, stronger effect = lower value
active: locus YAL013W, strain DEP1, stronger effect = lower value 0.864 | locus YCL029C, strain bik1, stronger effect = lower value 0.872 | locus YDL035C, strain GPR1, stronger effect = lower value 0.805 | locus YDL074C, strain BRE1, stronger effect = lower value 0.748 | locus YDL192W, strain arf1, stronger effect = lower value 0.814 | locus YDR101C, strain arx1, stronger effect = lower value 0.89 | locus YDR137W, strain rgp1, stronger effect = lower value 0.817 | locus YDR162C, strain NBP2, stronger effect = lower value 0.696 | locus YDR195W, strain ref2 1.17 [resistant] | locus YDR318W, strain mcm21, stronger effect = lower value 0.806 | locus YDR392W, strain spt3, stronger effect = lower value 0.496 | locus YDR502C, strain sam2, stronger effect = lower value 0.909 | locus YER167W, strain BCK2, stronger effect = lower value 0.893 | locus YGL086W, strain mad1, stronger effect = lower value 0.876 | locus YHR013C, strain ard1, stronger effect = lower value 1.21 [resistant] | locus YHR129C, strain ARP1, stronger effect = lower value 0.919 | locus YIL066C, strain RNR3, stronger effect = lower value 0.781 | locus YIL125W, strain kgd1, stronger effect = lower value 0.93 | locus YIR030C, strain dcg1, stronger effect = lower value 0.92 | locus YJL095W, strain BCK1 (second series), stronger effect = lower value 0.905 | locus YJL129C, strain trk1, stronger effect = lower value 0.867 | locus YKR001C, strain vps1, stronger effect = lower value 0.806 | locus YLR113W, strain HOG1, stronger effect = lower value 0.838 | locus YLR262C, strain YPT6 (second series), stronger effect = lower value 0.827 | locus YLR268W, strain sec22, stronger effect = lower value 0.816 | locus YLR320W, strain mms22, stronger effect = lower value 0.83 | locus YLR330W, strain CHS5, stronger effect = lower value 0.811 | locus YLR342W, strain FKS1 (second series), stronger effect = lower value 0.78 | locus YLR371W, strain rom2, stronger effect = lower value 0.831 | locus YLR418C, strain cdc73, stronger effect = lower value 0.628 | locus YML032C, strain rad52, stronger effect = lower value 0.858 | locus YMR058W, strain fet3, stronger effect = lower value 0.845 | locus YMR205C, strain PFK2, stronger effect = lower value 0.849 | locus YNL071W, strain lat1, stronger effect = lower value 0.847 | locus YNL233W, strain BNI4, stronger effect = lower value 0.852 | locus YNL307C, strain MCK1, stronger effect = lower value 0.618 | locus YOL147C, strain pex11, stronger effect = lower value 0.818 | locus YOR144C, strain elg1, stronger effect = lower value 0.919 | locus YOR184W, strain ser1, stronger effect = lower value 0.587 | locus YPR163C, strain tif3, stronger effect = lower value 0.776 | strain wtn01, stronger effect = lower value 0.852
inactive: locus YAL021C, strain ccr4, stronger effect = lower value 0.99 | locus YAL026C, strain drs2, stronger effect = lower value 0.996 | locus YAL030W, strain snc1, stronger effect = lower value 0.967 | locus YBL061C, strain skt5, stronger effect = lower value 0.96 | locus YBR009C, strain hhf1, stronger effect = lower value 0.917 | locus YBR021W, strain FUR4, stronger effect = lower value 0.9 | locus YBR023C, strain chs3, stronger effect = lower value 0.941 | locus YBR171W, strain sec66, stronger effect = lower value 0.968 | locus YBR229C, strain ROT2, stronger effect = lower value 0.93 | locus YBR231C, strain swc5, stronger effect = lower value 0.98 | locus YBR279W, strain paf1, stronger effect = lower value 0.991 | locus YCL011C, strain gbp2, stronger effect = lower value 0.962 | locus YCL016C, strain dcc1, stronger effect = lower value 0.953 | locus YCL069W, strain vba3, stronger effect = lower value 0.997 | locus YCR088W, strain abp1, stronger effect = lower value 0.982 | locus YDL005C, strain med2, stronger effect = lower value 1.03 | locus YDL040C, strain nat1, stronger effect = lower value 0.986 | locus YDL101C, strain DUN1, stronger effect = lower value 0.954 | locus YDL185W, strain tfp1, stronger effect = lower value 0.929 | locus YDR001C, strain nth1, stronger effect = lower value 0.979 | locus YDR069C, strain doa4, stronger effect = lower value 0.97 | locus YDR150W, strain NUM1, stronger effect = lower value 0.946 | locus YDR159W, strain sac3, stronger effect = lower value 0.959 | locus YDR297W, strain sur2, stronger effect = lower value 0.967 | locus YDR334W, strain swr1, stronger effect = lower value 0.984 | locus YDR335W, strain msn5, stronger effect = lower value 0.986 | locus YDR388W, stronger effect = lower value 0.943 | locus YEL003W, strain gim4, stronger effect = lower value 0.957 | locus YEL037C, strain rad23, stronger effect = lower value 0.984 | locus YEL061C, strain CIN8 (second series), stronger effect = lower value 0.993 | locus YEL061C, strain CIN8, stronger effect = lower value 0.941 | locus YER015W, strain faa2, stronger effect = lower value 0.977 | locus YER016W, strain bim1, stronger effect = lower value 0.965 | locus YER110C, stronger effect = lower value 0.947 | locus YER111C, strain swi4, stronger effect = lower value 1.01 | locus YER155C, strain BEM2 (second series), stronger effect = lower value 0.903 | locus YER155C, strain BEM2, stronger effect = lower value 0.928 | locus YFR010W, strain ubp6, stronger effect = lower value 1 | locus YGL078C, strain dbp3, stronger effect = lower value 0.971 | locus YGL167C, strain pmr1, stronger effect = lower value 0.952 | locus YGL173C, strain kem1, stronger effect = lower value 0.982 | locus YGL227W, strain vid30, stronger effect = lower value 1 | locus YGL240W, strain doc1, stronger effect = lower value 0.987 | locus YGL248W, strain PDE1, stronger effect = lower value 0.898 | locus YGL253W, strain hxk2, stronger effect = lower value 0.99 | locus YGR078C, strain PAC10, stronger effect = lower value 0.874 | locus YGR135W, strain pre9, stronger effect = lower value 1 | locus YGR252W, strain gcn5, stronger effect = lower value 0.839 | locus YHR027C, strain rpn1, stronger effect = lower value 0.985 | locus YHR030C, strain SLT2, stronger effect = lower value 0.95 | locus YHR079C, strain IRE1 (second series), stronger effect = lower value 0.949 | locus YHR079C, strain IRE1, stronger effect = lower value 0.953 | locus YHR094C, strain hxt1, stronger effect = lower value 0.941 | locus YHR142W, strain chs7, stronger effect = lower value 0.884 | locus YHR200W, strain rpn10, stronger effect = lower value 0.952 | locus YIL073C, strain SPO22, stronger effect = lower value 0.849 | locus YJL092W, strain hpr5, stronger effect = lower value 0.985 | locus YJL115W, strain asf1, stronger effect = lower value 1.02 | locus YJL134W, strain LCB3, stronger effect = lower value 0.946 | locus YJL154C, strain vps35, stronger effect = lower value 1 | locus YJL164C, strain tpk1, stronger effect = lower value 0.941 | locus YJL166W, strain qcr8, stronger effect = lower value 0.967 | locus YJL168C, strain set2, stronger effect = lower value 0.965 | locus YJL187C, strain SWE1 (second series), stronger effect = lower value 0.943 | locus YJR043C, strain POL32, stronger effect = lower value 0.87 | locus YJR066W, strain TOR1, stronger effect = lower value 0.929 | locus YKL009W, strain mrt4, stronger effect = lower value 0.897 | locus YKL068W, stronger effect = lower value 0.945 | locus YKL085W, strain MDH1 (second series), stronger effect = lower value 0.936 | locus YKL085W, strain MDH1, stronger effect = lower value 0.936 | locus YKL160W, strain elf1, stronger effect = lower value 0.945 | locus YKR026C, strain gcn3, stronger effect = lower value 0.986 | locus YKR091W, strain srl3, stronger effect = lower value 0.978 | locus YLL001W, strain dnm1, stronger effect = lower value 0.982 | locus YLL026W, stronger effect = lower value 0.974 | locus YLL041C, strain sdh2, stronger effect = lower value 0.96 | locus YLR027C, strain aat2, stronger effect = lower value 0.972 | locus YLR039C, strain RIC1, stronger effect = lower value 0.797 | locus YLR058C, strain SHM2, stronger effect = lower value 0.912 | locus YLR102C, strain apc9, stronger effect = lower value 0.945 | locus YLR221C, strain rsa3, stronger effect = lower value 0.942 | locus YLR258W, strain gsy2, stronger effect = lower value 0.972 | locus YLR262C, strain YPT6, stronger effect = lower value 0.674 | locus YLR342W, strain FKS1, stronger effect = lower value 0.929 | locus YLR357W, strain rsc2, stronger effect = lower value 1.06 | locus YLR370C, strain arc18, stronger effect = lower value 0.97 | locus YLR384C, strain iki3, stronger effect = lower value 0.991 | locus YML016C, strain PPZ1, stronger effect = lower value 0.944 | locus YML120C, strain ndi1, stronger effect = lower value 0.976 | locus YML124C, strain tub3, stronger effect = lower value 0.945 | locus YMR078C, strain ctf18, stronger effect = lower value 0.919 | locus YMR125W, strain sto1, stronger effect = lower value 0.997 | locus YMR129W, stronger effect = lower value 0.979 | locus YMR223W, strain ubp8, stronger effect = lower value 0.911 | locus YMR231W, strain pep5, stronger effect = lower value 1.01 | locus YMR307W, strain GAS1, stronger effect = lower value 0.668 | locus YNL067W, strain RPL9B, stronger effect = lower value 1 | locus YNL153C, strain GIM3, stronger effect = lower value 0.926 | locus YNL183C, strain NPR1, stronger effect = lower value 0.935 | locus YNL209W, strain ssb2, stronger effect = lower value 0.973 | locus YNL248C, strain rpa49, stronger effect = lower value 1.04 | locus YNL250W, strain rad50, stronger effect = lower value 0.977 | locus YNL271C, strain bni1, stronger effect = lower value 0.953 | locus YNL298W, strain CLA4, stronger effect = lower value 0.923 | locus YNL322C, strain KRE1 (second series), stronger effect = lower value 0.998 | locus YNR049C, strain mso1, stronger effect = lower value 0.996 | locus YNR052C, strain pop2, stronger effect = lower value 0.988 | locus YOL012C, strain htz1 0.465 | locus YOR001W, strain rrp6, stronger effect = lower value 0.989 | locus YOR061W, strain CKA2, stronger effect = lower value 0.92 | locus YOR069W, strain VPS5, stronger effect = lower value 0.964 | locus YOR070C, strain gyp1, stronger effect = lower value 0.982 | locus YOR080W, strain dia2, stronger effect = lower value 0.993 | locus YOR083W, strain WHI5, stronger effect = lower value 0.97 | locus YOR106W, strain vam3, stronger effect = lower value 0.971 | locus YOR136W, strain idh2, stronger effect = lower value 0.963 | locus YOR231W, strain MKK1, stronger effect = lower value 0.941 | locus YOR265W, strain rbl2, stronger effect = lower value 0.973 | locus YOR270C, strain vph1, stronger effect = lower value 0.837 | locus YOR290C, strain snf2, stronger effect = lower value 0.941 | locus YOR316C, strain cot1, stronger effect = lower value 0.944 | locus YPL051W, strain arl3, stronger effect = lower value 0.936 | locus YPL078C, strain atp4, stronger effect = lower value 0.959 | locus YPL106C, strain sse1, stronger effect = lower value 0.954 | locus YPL240C, strain hsp82, stronger effect = lower value 0.965 | locus YPL256C, strain CLN2, stronger effect = lower value 0.933 | locus YPR119W, strain clb2, stronger effect = lower value 0.951 | locus YPR141C, strain kar3, stronger effect = lower value 0.93 | locus YPR167C, strain met16, stronger effect = lower value 0.937
